# Compounds without any hit were thinned out: in the full panel of roughly 79,000, 15% have a hit. Unmarked numbers belong to inactive results. The source made the active and inactive calls. No stated cut-off is given here; in the data, active means growth inhibition above about 70%; inactive means the rest.
# Legend:
# [1] = NCI Yeast Anticancer Drug Screen. Data for the rad52 strain (AID 147);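 further: 0% = growth of vehicle-treated control cultures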; settings: S. cerevisiae rad52 mutant growth inhibition, stronger effect = higher value
# Method in brief: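 Measured: yeast growth inhibition. System: strain with a defined DNA damage repair alteration. Reference: vehicle-treated control cultures.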
# [2] = NCI Yeast Anticancer Drug Screen. Data for the rad50EPP+ strain (AID 151);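 further: 0% = growth of vehicle-treated control cultures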; settings: S. cerevisiae rad50 mutant strain, stronger effect = higher value
# Method in brief: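 One strain with a rad50 alteration (rad50EPP+) was compound-treated, its growth then compared to that of vehicle controls.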
# [3] = NCI Yeast Anticancer Drug Screen. Data for the mgt1 strain (AID 153); settings: S. cerevisiae mgt1 mutant growth inhibition, stronger effect = higher value
# Method in brief: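 After exposure of the mgt1 yeast mutant to compound, growth was measured and reported as inhibition compared with vehicle controls.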
# [4] = NCI Yeast Anticancer Drug Screen. Data for the rad50 strain (AID 155);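 further: 0% = growth of vehicle-only cultures of the same strain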; settings: S. cerevisiae rad50 strain growth inhibition, stronger effect = higher value
# Method in brief: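 Yeast carrying a defined DNA repair defect were exposed to test compounds, and growth was compared with vehicle-treated controls to give percent inhibition.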
# [5] = NCI Yeast Anticancer Drug Screen. Data for the mec2-1 strain (AID 157); settings: S. cerevisiae mec2-1 strain, stronger effect = higher value
# Method in brief: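 Test agents were screened against the mec2-1 yeast strain, with defined DNA repair or cell cycle alteration. Growth was scored as inhibition against vehicle-only controls.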
# [6] = NCI Yeast Anticancer Drug Screen. Data for the rad14 strain (AID 159);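 further: 0% = growth of vehicle-treated control cultures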; settings: S. cerevisiae rad14 strain growth inhibition, stronger effect = higher value
# Method in brief: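 Yeast cells carrying a defined DNA-repair defect were exposed to compounds, and growth inhibition was calculated relative to vehicle-treated control cultures.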
# [7] = NCI Yeast Anticancer Drug Screen. Data for the sgs1 mgt1 strain (AID 161);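 further: 0% = growth of cultures given vehicle only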; settings: S. cerevisiae sgs1 mgt1 strain, stronger effect = higher value
# Method in brief: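 Inhibition of yeast growth, normalised to vehicle-treated controls, is reported for a strain bearing genetic alterations in DNA damage repair.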
# [8] = NCI Yeast Anticancer Drug Screen. Data for the cln2 rad14 strain (AID 165);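 further: 0% = growth equal to vehicle treated cultures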; settings: S. cerevisiae cln2 rad14 strain, stronger effect = higher value
# Method in brief: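 Growth of compound-exposed yeast (cln2 rad14 genotype) measured and expressed as inhibition relative to vehicle.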
# [9] = NCI Yeast Anticancer Drug Screen. Data for the bub3 strain (AID 167); settings: S. cerevisiae bub3 mutant strain, stronger effect = higher value
# Method in brief: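 Compounds were applied to a genetically altered yeast strain carrying a cell-cycle control defect. Growth inhibition was scored against vehicle-treated controls.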
# [10] = NCI Yeast Anticancer Drug Screen. Data for the wt2 strain (AID 169);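 further: 0% = growth of vehicle-treated yeast cultures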; settings: S. cerevisiae wt2 strain growth inhibition, stronger effect = higher value
# Method in brief: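 Genetically defined yeast strains from a DNA-repair/cell-cycle panel were used. Compound-exposed yeast growth was measured, and the inhibition was calculated relative to vehicle treatment.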
# [11] = NCI Yeast Anticancer Drug Screen. Data for the mlh1 strain (AID 171);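 further: 0% = growth of vehicle-treated control cultures of the same strain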; settings: S. cerevisiae mlh1 strain growth inhibition, stronger effect = higher value
# Method in brief: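 Here the genetically defined yeast mutant is grown with each compound, and the extent to which its growth falls below that of vehicle-exposed cells is reported.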
# [12] = NCI Yeast Anticancer Drug Screen. Data for the sgs1 strain (AID 173);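 further: 0% = growth of vehicle-only control cultures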; settings: S. cerevisiae sgs1 mutant, stronger effect = higher value
# Method in brief: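 Relative growth inhibition, referenced to vehicle, was determined in a yeast strain with a defined alteration affecting DNA damage repair or cell cycle control after compound exposure.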
# [13] = NCI Yeast Anticancer Drug Screen. Data for the mlh1 rad18 strain (AID 175); settings: S. cerevisiae mlh1 rad18 strain growth inhibition, stronger effect = higher value
# Method in brief: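 In this whole-cell yeast screen, a strain with altered DNA damage repair is challenged with compound, and its growth is measured against matched vehicle-treated controls.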
# [14] = NCI Yeast Anticancer Drug Screen. Data for the rad18 strain (AID 177); settings: S. cerevisiae rad18 mutant growth inhibition, stronger effect = higher value
# Method in brief: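 Screen uses a yeast strain with a defined lesion in DNA damage repair; compound effect is read as loss of growth compared to untreated vehicle cultures.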
# [15] = at 5.0 µM (retest, dose inferred, filed as 0.5)
# [16] = at 50.0 µM (retest, dose inferred, filed as 5.0)
smiles,measurement,setting,value
O=C1c2ccccc2C(=O)c2sc(Nc3ccccc3Cl)nc21,growth inhibition,[1]; at 1.2 µM,-11%
same,growth inhibition,[1]; at 3.7 µM,42%
same,growth inhibition,[1]; at 11.0 µM,90% (active)
same,growth inhibition,[1]; at 33.0 µM,99% (active)
same,growth inhibition,[1]; at 100.0 µM,98% (active)
same,growth inhibition,[2]; at 1.2 µM,-37%
same,growth inhibition,[2]; at 3.7 µM,27%
same,growth inhibition,[2]; at 11.0 µM,94% (active)
same,growth inhibition,[2]; at 33.0 µM,99% (active)
same,growth inhibition,[2]; at 100.0 µM,98% (active)
same,growth inhibition,[3]; at 1.2 µM,-13%
same,growth inhibition,[3]; at 3.7 µM,19%
same,growth inhibition,[3]; at 11.0 µM,96% (active)
same,growth inhibition,[3]; at 33.0 µM,99% (active)
same,growth inhibition,[3]; at 100.0 µM,98% (active)
same,growth inhibition,[4]; at 1.2 µM,-1%
same,growth inhibition,[4]; at 3.7 µM,13%
same,growth inhibition,[4]; [15],87% (active)
same,growth inhibition,[4]; at 11.0 µM,78% (active)
same,growth inhibition,[4]; at 33.0 µM,98% (active)
same,growth inhibition,[4]; [16],99% (active)
same,growth inhibition,[4]; at 50.0 µM,89.6% (active)
same,growth inhibition,[4]; at 100.0 µM,96% (active)
same,growth inhibition,[5]; at 1.2 µM,-13%
same,growth inhibition,[5]; at 3.7 µM,32%
same,growth inhibition,[5]; [15],97% (active)
same,growth inhibition,[5]; at 11.0 µM,99% (active)
same,growth inhibition,[5]; at 33.0 µM,99% (active)
same,growth inhibition,[5]; [16],99% (active)
same,growth inhibition,[5]; at 50.0 µM,91.2% (active)
same,growth inhibition,[5]; at 100.0 µM,98% (active)
same,growth inhibition,[6]; at 1.2 µM,-19%
same,growth inhibition,[6]; at 3.7 µM,26%
same,growth inhibition,[6]; at 11.0 µM,96% (active)
same,growth inhibition,[6]; at 33.0 µM,99% (active)
same,growth inhibition,[6]; at 100.0 µM,98% (active)
same,growth inhibition,[7]; [15],100% (active)
same,growth inhibition,[7]; [16],100% (active)
same,growth inhibition,[7]; at 50.0 µM,93.7% (active)
same,growth inhibition,[8]; [15],57%
same,growth inhibition,[8]; [16],99% (active)
same,growth inhibition,[8]; at 50.0 µM,91.3% (active)
same,growth inhibition,[9]; at 1.2 µM,-4%
same,growth inhibition,[9]; at 3.7 µM,54%
same,growth inhibition,[9]; [15],99% (active)
same,growth inhibition,[9]; at 11.0 µM,97% (active)
same,growth inhibition,[9]; at 33.0 µM,99% (active)
same,growth inhibition,[9]; [16],99% (active)
same,growth inhibition,[9]; at 50.0 µM,90.1% (active)
same,growth inhibition,[9]; at 100.0 µM,97% (active)
same,growth inhibition,[10]; at 1.2 µM,1%
same,growth inhibition,[10]; at 3.7 µM,77% (active)
same,growth inhibition,[10]; at 11.0 µM,99% (active)
same,growth inhibition,[10]; at 33.0 µM,99% (active)
same,growth inhibition,[10]; at 100.0 µM,98% (active)
same,growth inhibition,[11]; at 1.2 µM,-30%
same,growth inhibition,[11]; at 3.7 µM,-6%
same,growth inhibition,[11]; at 11.0 µM,94% (active)
same,growth inhibition,[11]; at 33.0 µM,99% (active)
same,growth inhibition,[11]; at 100.0 µM,97% (active)
same,growth inhibition,[12]; at 1.2 µM,-6%
same,growth inhibition,[12]; at 3.7 µM,16%
same,growth inhibition,[12]; at 11.0 µM,82% (active)
same,growth inhibition,[12]; at 33.0 µM,99% (active)
same,growth inhibition,[12]; at 100.0 µM,97% (active)
same,growth inhibition,[13]; [15],96% (active)
same,growth inhibition,[13]; [16],99% (active)
same,growth inhibition,[13]; at 50.0 µM,85.8% (active)
same,growth inhibition,[14]; at 1.2 µM,-14%
same,growth inhibition,[14]; at 3.7 µM,25%
same,growth inhibition,[14]; at 11.0 µM,83% (active)
same,growth inhibition,[14]; at 33.0 µM,99% (active)
same,growth inhibition,[14]; at 100.0 µM,97% (active)

# — PubChem BioAssay (NCI)
